The panel holds about 79,000 compounds, 15% with a hit somewhere; the sample as a whole holds those more often. Activity calls are given as the source filed them. Rule as the data show it: active = growth inhibition above about 70%; inactive = the rest.
Columns and labels:
[1] = NCI Yeast Anticancer Drug Screen. Data for the wt1 strain (AID 149);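 also: 0% = growth of vehicle-treated wt1 cultures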; details: S. cerevisiae wt1 strain (SPY 50644) growth inhibition, active compounds read high
In short: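 wt1 strain grown with compound or vehicle; inhibition taken from the growth difference.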

[2] = NCI Yeast Anticancer Drug Screen. Data for the rad50EPP+ strain (AID 151);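 also: 0% = growth of vehicle-treated control cultures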; details: S. cerevisiae rad50 mutant strain, active compounds read high
In short: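 Compounds were applied to the rad50EPP+ yeast strain, which bears a defined DNA repair alteration, and growth inhibition was determined relative to vehicle-treated cultures.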

[3] = NCI Yeast Anticancer Drug Screen. Data for the mgt1 strain (AID 153); details: S. cerevisiae mgt1 mutant growth inhibition, active compounds read high
In short: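 Strain: mgt1 yeast, one of a set carrying defined DNA damage repair or cell cycle control alterations. Compound-treated growth compared with vehicle.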

[4] = NCI Yeast Anticancer Drug Screen. Data for the rad50 strain (AID 155);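 also: 0% = growth of vehicle-only cultures of the same strain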; details: S. cerevisiae rad50 strain growth inhibition, active compounds read high
In short: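 DNA repair mutant yeast, compound exposure, growth read-out; inhibition is taken relative to vehicle.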

[5] = NCI Yeast Anticancer Drug Screen. Data for the mec2-1 strain (AID 157); details: S. cerevisiae mec2-1 strain, active compounds read high
In short: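 Strain: mec2-1 (DNA repair/cell cycle alteration). Compound exposure, then growth measured; inhibition expressed relative to vehicle.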

[6] = NCI Yeast Anticancer Drug Screen. Data for the rad14 strain (AID 159);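 also: 0% = growth of vehicle-treated control cultures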; details: S. cerevisiae rad14 strain growth inhibition, active compounds read high
In short: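 DNA repair-defective yeast, compound-exposed; % growth inhibition derived by comparison with vehicle-treated controls.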

[7] = NCI Yeast Anticancer Drug Screen. Data for the sgs1 mgt1 strain (AID 161);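 also: 0% = growth of cultures given vehicle only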; details: S. cerevisiae sgs1 mgt1 strain, active compounds read high
In short: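 Genetically altered yeast, compound exposure, growth inhibition relative to vehicle.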

[8] = NCI Yeast Anticancer Drug Screen. Data for the CLN2oe strain (AID 163);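 also: 0% = growth of vehicle-only control cultures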; details: S. cerevisiae CLN2oe strain, active compounds read high
In short: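 Growth of a genetically modified yeast strain is measured after compound exposure and compared with cultures given vehicle alone.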

[9] = NCI Yeast Anticancer Drug Screen. Data for the cln2 rad14 strain (AID 165);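 also: 0% = growth equal to vehicle treated cultures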; details: S. cerevisiae cln2 rad14 strain, active compounds read high
In short: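 Compounds are applied to the cln2 rad14 yeast strain, and growth is then compared with that of vehicle-treated cultures to give inhibition.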

[10] = NCI Yeast Anticancer Drug Screen. Data for the bub3 strain (AID 167); details: S. cerevisiae bub3 mutant strain, active compounds read high
In short: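 In this screen, a yeast mutant lacking normal mitotic checkpoint function is challenged with compound. Relative growth versus vehicle gives the inhibition value.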

[11] = NCI Yeast Anticancer Drug Screen. Data for the wt2 strain (AID 169);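 also: 0% = growth of vehicle-treated yeast cultures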; details: S. cerevisiae wt2 strain growth inhibition, active compounds read high
In short: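 This strain belongs to a panel of yeast strains with defined genetic alterations in DNA damage repair or cell cycle control. Compounds are applied, and growth inhibition is measured against vehicle-treated cultures.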

[12] = NCI Yeast Anticancer Drug Screen. Data for the mlh1 strain (AID 171);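 also: 0% = growth of vehicle-treated control cultures of the same strain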; details: S. cerevisiae mlh1 strain growth inhibition, active compounds read high
In short: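 Growth of the mutant yeast strain after compound exposure, expressed as inhibition relative to vehicle-only controls.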

[13] = NCI Yeast Anticancer Drug Screen. Data for the sgs1 strain (AID 173);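 also: 0% = growth of vehicle-only control cultures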; details: S. cerevisiae sgs1 mutant, active compounds read high
In short: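 Growth of a yeast strain bearing a defined genetic alteration is measured after compound treatment. Inhibition is expressed relative to vehicle-only controls.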

[14] = NCI Yeast Anticancer Drug Screen. Data for the mlh1 rad18 strain (AID 175); details: S. cerevisiae mlh1 rad18 strain growth inhibition, active compounds read high
In short: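 Read-out is yeast growth inhibition, calculated against vehicle-only controls. The compound was applied to a strain engineered with DNA damage repair alterations.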

[15] = NCI Yeast Anticancer Drug Screen. Data for the rad18 strain (AID 177); details: S. cerevisiae rad18 mutant growth inhibition, active compounds read high
In short: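 Growth of the mutant yeast strain after compound exposure, normalised to vehicle-only cultures.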

[16] = at 5.0 µM (retest, dose inferred, filed as 0.5)
[17] = at 50.0 µM (retest, dose inferred, filed as 5.0)

Measured: growth inhibition

CCN(CC)c1cccc(Nc2nc3ccccc3s2)c1
inactive: [1]; at 1.2 µM 8% | [1]; at 3.7 µM 10% | [1]; at 11.0 µM 6% | [1]; at 33.0 µM 7% | [1]; at 100.0 µM 5% | [2]; at 1.2 µM -9% | [2]; at 3.7 µM 0% | [2]; at 11.0 µM -2% | [2]; at 33.0 µM 1% | [2]; at 100.0 µM 19% | [3]; at 1.2 µM 6% | [3]; at 3.7 µM 6% | [3]; at 11.0 µM 5% | [3]; at 33.0 µM 7% | [3]; at 100.0 µM 7% | [4]; at 1.2 µM 8% | [4]; at 3.7 µM 9% | [4]; [16] -4% | [4]; at 11.0 µM 5% | [4]; at 33.0 µM 7% | [4]; [17] 2% | [4]; at 50.0 µM 1.6% | [4]; at 100.0 µM 7% | [5]; at 1.2 µM 13% | [5]; at 3.7 µM 14% | [5]; [16] -5% | [5]; at 11.0 µM 15% | [5]; at 33.0 µM 16% | [5]; [17] 1% | [5]; at 50.0 µM 7.7% | [5]; at 100.0 µM 8% | [6]; at 1.2 µM 7% | [6]; at 3.7 µM 7% | [6]; at 11.0 µM 7% | [6]; at 33.0 µM 7% | [6]; at 100.0 µM 7% | [7]; [16] 3% | [7]; [17] 21% | [7]; at 50.0 µM 17.4% | [8]; at 1.2 µM -3% | [8]; at 3.7 µM 1% | [8]; at 11.0 µM -1% | [8]; at 33.0 µM -4% | [8]; at 100.0 µM -10% | [9]; [16] -9% | [9]; [17] -1% | [9]; at 50.0 µM -7.1% | [10]; at 1.2 µM 0% | [10]; at 3.7 µM -1% | [10]; [16] 32% | [10]; at 11.0 µM 5% | [10]; at 33.0 µM 14% | [10]; at 100.0 µM 30% | [11]; at 1.2 µM -1% | [11]; at 3.7 µM -1% | [11]; at 11.0 µM -1% | [11]; at 33.0 µM -2% | [11]; at 100.0 µM -3% | [12]; at 1.2 µM 10% | [12]; at 3.7 µM 9% | [12]; at 11.0 µM 10% | [12]; at 33.0 µM 9% | [12]; at 100.0 µM 8% | [13]; at 1.2 µM 8% | [13]; at 3.7 µM 7% | [13]; at 11.0 µM 7% | [13]; at 33.0 µM 7% | [13]; at 100.0 µM 5% | [14]; [16] 4% | [14]; [17] 20% | [14]; at 50.0 µM 25.1% | [15]; at 1.2 µM 7% | [15]; at 3.7 µM 7% | [15]; at 11.0 µM 6% | [15]; at 33.0 µM 3% | [15]; at 100.0 µM 1%
active: [10]; [17] 83% | [10]; at 50.0 µM 89.8%

O=C1c2ccccc2C2CCC1c1ccccc12 (stereo not drawn)
active: [1]; at 100.0 µM 97% | [3]; at 100.0 µM 97% | [4]; at 100.0 µM 94%
inactive: [1]; at 1.2 µM -12% | [1]; at 3.7 µM -14% | [1]; at 11.0 µM -13% | [1]; at 33.0 µM -6% | [2]; at 1.2 µM 1% | [2]; at 3.7 µM -4% | [2]; at 11.0 µM -2% | [2]; at 33.0 µM 50% | [2]; at 100.0 µM 68% | [3]; at 1.2 µM -12% | [3]; at 3.7 µM 6% | [3]; at 11.0 µM 5% | [3]; at 33.0 µM 17% | [4]; at 1.2 µM -19% | [4]; at 3.7 µM -5% | [4]; [16] 0% | [4]; at 11.0 µM 3% | [4]; at 33.0 µM 20% | [4]; [17] -29% | [4]; at 50.0 µM 62.9% | [5]; at 1.2 µM -24% | [5]; at 3.7 µM -14% | [5]; [16] -6% | [5]; at 11.0 µM 3% | [5]; at 33.0 µM 12% | [5]; [17] -19% | [5]; at 50.0 µM -6.1%

From PubChem BioAssay (NCI)
